Rac1 mut GTP: modulators of GTP binding to human Rac1 activated mutant; P63000; GST-Rac1 activated beads, fluorescent GTP binding, flow cytometry; actives lie on both sides; 100% means binding = to untreated wells; percent activity (GTP binding), % at 10 µM; 190,000 compounds, 0.11% hits;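 active = GTP binding at least 20 percentage points away from the 100% baseline, in either direction, so actives lie on both sides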
Rab2A wt mod: changes GTP binding to wildtype dog Rab2A, up or down; GTP binding activity, % at 10 µM; GST-Rab2 wt beads, Bodipy-GTP binding, flow cytometry; AID 760; 190,000 compounds, 0.19% hits; P61105;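 active = GTP binding activity at least 20 points away from 100%, either lowered or raised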;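 note: 0% = beads with excess unlabeled GTP and 100% = no-compound control corrected for plate trend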
Rab7 wt modul: alters GTP binding to wildtype dog Rab7. GST-Rab7 beads, fluorescent GTP binding, flow cytometry; actives lie on both sides; untreated = 100%, excess cold GTP = 0%. GTP binding activity (percent of control), % at 10 µM. 190,000 compounds, 0.055% hits. AID 758;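 active = fluorescent GTP binding to Rab7 beads changed by at least 20 points from the 100% baseline, either direction, mostly lower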;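 note: median green fluorescence of bound Bodipy-FL-GTP per Rab7 bead population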
Rac1 wt modul: alters GTP binding to wildtype human Rac1; GST-Rac1 beads, fluorescent GTP binding, flow cytometry; actives lie on both sides; 0 = cold GTP competed, 100 = untreated; GTP binding activity (% of control), % at 10 µM; 190,000 compounds, 0.27% hits;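 active = GTP binding activity at least 20 points away from the 100% control level, either lower or higher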
Cdc42 wt GTP: human Cdc42 wildtype GTP binding change, either direction; P60953; GST-Cdc42 beads, Bodipy-GTP binding, flow cytometry; actives lie on both sides; percent activity (GTP binding), % at 10 µM; 190,000 compounds, 0.2% hits; AID 761;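 active = percent activity GTP binding at least 20 points away from the 100% baseline, either down as inhibitor or up as activator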;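 note: median bead fluorescence of bound Bodipy-FL-GTP at 100 nM; 0% = excess unlabeled GTP control and 100% = no compound control; below 100% means less GTP binding so inhibitor and above means activator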
Target sequence (P60953 whole entry, looked up): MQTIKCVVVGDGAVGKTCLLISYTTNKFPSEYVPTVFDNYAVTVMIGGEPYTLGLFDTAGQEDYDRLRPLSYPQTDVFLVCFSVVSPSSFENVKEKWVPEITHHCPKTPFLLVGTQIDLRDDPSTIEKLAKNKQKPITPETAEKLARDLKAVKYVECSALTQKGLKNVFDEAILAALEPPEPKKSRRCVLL
HRas wt GTP bind: changes GTP binding to wildtype human HRas; 190,000 compounds, 0.14% hits; P01112; GTP binding activity, % at 10 µM; AID 759; GST-Ras wt beads, Bodipy-FL-GTP binding, flow cytometry; actives lie on both sides;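 active = GTP binding activity at least 20% away from the 100% baseline, either lowered as inhibitor or raised as activator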;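 note: 0% = unlabeled GTP competition control and 100% = no-compound control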
Target sequence (P01112 whole entry, looked up): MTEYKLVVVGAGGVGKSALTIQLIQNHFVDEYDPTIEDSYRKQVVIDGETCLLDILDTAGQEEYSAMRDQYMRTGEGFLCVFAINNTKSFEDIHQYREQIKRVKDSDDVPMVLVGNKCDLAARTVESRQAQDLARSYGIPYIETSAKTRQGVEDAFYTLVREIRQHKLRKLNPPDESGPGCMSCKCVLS
The depositor's hits bear a star; [ ] = remark or other dose. Only some compounds are listed: those with a hit (about 0.38% of all), similar ones and a draw of the others.

SMILES | Rac1 mut GTP | Rab2A wt mod | Rab7 wt modul | Rac1 wt modul | Cdc42 wt GTP | HRas wt GTP bind
CCc1ccc(NC(=O)c2cc3c(C)nc4ccccc4c3o2)cc1 | 89 | 85 | 91 | 75* | 85 | 87
Cc1ccc(-c2csc3nc4c5ccccc5c(NCCCN(C)C)nn4c(=O)c23)cc1 | 89 | 77* | 90 | 79* | 72* | 73*
CCCCCCCC(=O)NNC(=O)Cc1ccccc1 | 95 | 96 | 94 | 93 | 97 | 95
O=C(Cn1c(-c2cscn2)nc2ccccc21)Nc1cc(F)ccc1F | 102 | 107 | 105 | 121*[activator] | 115 | 106
Cc1ccccc1NC(=O)CN1C(=O)S/C(=C\c2ccc(-c3cc(C(=O)O)ccc3C)o2)C1=O | 83 | 85 | 91 | 87 | 79* | 86
Cc1ccc(C(=O)N/C(=C/c2ccccc2)C(=O)NCC2CCCO2)cc1 (stereo unspecified) | 99 | 99 | 102 | 99 | 97 | 98
Cc1ccc(NC(=O)Nc2ccnc(-c3cccnc3)n2)cc1 | 86 | 64* | 87 | 83 | 65* | 67*
O=C(O)c1ccc(N2C(=O)/C(=C/c3ccc(-c4ccc([N+](=O)[O-])cc4)o3)C=C2c2ccccc2)cc1 | 79* | 80 | 92 | 79* | 75* | 86
NS(=O)(=O)c1ccc(N2N=C(c3ccccc3)CC2c2ccc(F)cc2)cc1 (stereo unspecified) | 96 | 94 | 93 | 94 | 89 | 97
COc1ccc2c(C)cc3nncn3c2c1 | 87 | 89 | 88 | 79* | 89 | 81
NC(=O)c1nnsc1Sc1c(C(N)=O)nnn1-c1cccc(N)c1 | 93 | 95 | 95 | 98 | 96 | 96
COc1ccc(/C=N/NC(=S)Nc2cc(S(=O)(=O)N3CCOCC3)ccc2N2CCOCC2)cc1O | 114 | 116 | 119 | 136*[activator] | 116 | 117
O=C(O)/C=C\C(=O)Nc1cccc(C(=O)Nc2cccc(O)c2)c1 | 89 | 83 | 95 | 76* | 85 | 87
O=C(NCc1cccs1)c1cccn2c(=O)c3sccc3nc12 | 77* | 63* | 92 | 55* | 63* | 66*
CCc1cccc(N(C(=O)c2csnn2)C(C(=O)NC(C)(C)C)c2ccncc2)c1 (stereo unspecified) | 97 | 99 | 100 | 101 | 97 | 99
Cc1ccc(NN2C(=O)C=C(c3ccccc3)C2=O)cc1 | 99 | 102 | 98 | 102 | 107 | 95
COc1ccc(N=C2NC(=O)/C(=C/c3ccc(O)c(OC)c3)S2)cc1 | 95 | 93 | 100 | 90 | 96 | 92
Cc1cc(C)cc(C(=O)N(NC(=O)Nc2ccc(Cl)cc2)C(C)(C)C)c1 | 99 | 97 | 74* | 99 | 101 | 95
O=C(Nc1nccs1)c1ccc(NC(=O)C2CC=CCC2C(=O)O)cc1 (stereo unspecified) | 92 | 89 | 93 | 84 | 90 | 89
Cc1c(Cl)c([N+](=O)[O-])nn1Cc1ccc(C(=O)N/N=C\c2ccccn2)o1 | 88 | 80 | 89 | 75* | 84 | 82
Oc1ccc(N=Cc2cc(Br)c(N3CCOCC3)o2)cc1 | 102 | 103 | 97 | 103 | 105 | 104
O=C(Cn1cnc2cc([N+](=O)[O-])ccc2c1=O)NCc1ccc(Cl)cc1 | 86 | 80 | 91 | 74* | 77* | 84
CN(Cc1c(C(=O)N2CCc3ccccc3C2)nc2ccc(Cl)cn12)C(C1CC1)C1CC1 | 93 | 94 | 99 | 100 | 97 | 96
Cc1ccc(-c2csc3nc(C)n(N)c(=O)c23)cc1 | 96 | 95 | 95 | 94 | 96 | 96
C/C(CCc1ccccc1)=N\NC(=O)CC(=O)NCCc1ccccc1 | 98 | 101 | 101 | 104 | 100 | 101
SMILES | Rac1 mut GTP | Rab2A wt mod | Rab7 wt modul | Rac1 wt modul | Cdc42 wt GTP | HRas wt GTP bind
Cc1ccc(-n2c(=O)cc(N3CCN(C(=O)c4ccco4)CC3)[nH]c2=O)cc1 | 105 | 102 | 107 | 121*[activator] | 102 | 106
O=C(O)c1cc(-c2ccc(/C=C3\NC(=O)N(c4ccc(Cl)cc4)C3=O)o2)ccc1Cl | 77* | 80 | 94 | 74* | 74* | 81
FC(F)(F)c1cccc(NC(=S)NNC(=S)NCc2ccccc2)c1 | 80* | 84 | 86 | 80 | 81 | 86
Cc1ccccc1NC(=O)COC(=O)c1ccc(S(C)(=O)=O)c([N+](=O)[O-])c1 | 82 | 94 | 99 | 92 | 83 | 91
CCCN(CC1CC1)C(=S)Nc1ccc(Oc2ccccc2)cc1 | 101 | 99 | 99 | 102 | 79* | 99
CCCOc1ccc(N2C(=O)CC(SCc3nc4ccccc4[nH]3)C2=O)cc1 (stereo unspecified) | 98 | 100 | 103 | 99 | 100 | 100
Cc1ccc(S(=O)(=O)c2cc3c(=O)n4ccccc4nc3n(Cc3ccco3)c2=N)cc1C | 103 | 103 | 103 | 109 | 108 | 107
Cc1nc2nc(SCC(=O)NCCN3CCOCC3)nn2c(C)c1Cc1ccccc1 | 100 | 100 | 100 | 103 | 99 | 100
COc1ccc(-c2nsc(SCC(=O)NCC3CCCO3)n2)cc1 (stereo unspecified) | 96 | 97 | 97 | 102 | 92 | 95
Cc1ccc(NCC(=O)c2ccccc2)cc1Cl | 92 | 88 | 82 | 91 | 93 | 78*
COc1ccc(-c2cc(=O)c3c(O)c(OC)c(O)cc3o2)cc1 | 90 | 88 | 100 | 85 | 86 | 88
O=C(OCc1nnc(-c2ccccc2)o1)c1ccc(Cl)cc1 | 91 | 91 | 92 | 91 | 93 | 92
N#Cc1c(Nc2ccccc2)c(/C=N/NCCO)c[nH]c1=O | 94 | 99 | 96 | 96 | 95 | 99
COc1ccc(-c2csc(NC(=O)c3cccs3)c2C(=O)O)cc1OC | 95 | 90 | 102 | 91 | 92 | 92
CCCC(=O)NC(=S)c1c(C)n(C)n(-c2ccccc2)c1=O | 97 | 99 | 104 | 98 | 96 | 98
OC(c1ccc(OCc2ccccc2)cc1)c1nnc(-c2ccccc2)o1 (stereo unspecified) | 78* | 81 | 92 | 74* | 75* | 82
O=C(CCNS(=O)(=O)c1cccc2nsnc12)N1CCN(c2ccccn2)CC1 | 109 | 110 | 104 | 138*[activator] | 122*[activator] | 107
CCOC(=O)c1c(CSc2ccccc2)n(C)c2cc(Br)c(OCC(O)CNC(CO)(CO)CO)cc12 (stereo unspecified) | 113 | 107 | 104 | 120*[activator] | 113 | 113
CCCc1nnc2c(N(C)S(=O)(=O)c3ccc(C)cc3)nc3ccccc3n12 | 101 | 97 | 101 | 104 | 101 | 101
CC(C)(C)CC(=O)NC(=S)NCc1ccco1 | 100 | 103 | 108 | 125*[activator] | 103 | 103
COc1ccc(C2CC(c3ccccc3)=NN2c2ccc(S(N)(=O)=O)cc2)cc1 (stereo unspecified) | 94 | 97 | 104 | 98 | 78* | 99
